# This is a sample that favours compounds with a hit; in the whole collection about 6.1% have one here.
# D3 antag: antagonists of human D3 dopamine receptor; 360,000 compounds, 2.5% hits; D3R cells, DiscoveRx beta-arrestin luminescence, antagonist mode; stronger effect = lower value; max response, negative = inhibition, %; in the data active = max response below about -50%; inconclusive = no clear call, values can overlap the other calls; note: % is set by controls: 0 for no effect and ±100 for the full control effect
#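 Cells plated overnight at 1500 cells/well, then exposed to library compounds with dopamine controls for 90 minutes at 37 degrees C. DiscoveRx reagent added for 30–60 minutes at room temperature; luminescence read, quantitative HTS format.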
# D1 antag: blocks dopamine activation of the human D1 receptor; 360,000 compounds, 3.2% hits; P21728; HEK293 TREx D1 cells, calcium flux, dopamine EC80; stronger effect = lower value; activity change, negative = inhibition, % at 10 µM; in the data active = activity change below about -30%; note: % is set by controls: 0 for no effect and ±100 for the full control effect
# Target sequence (P21728 whole entry, looked up): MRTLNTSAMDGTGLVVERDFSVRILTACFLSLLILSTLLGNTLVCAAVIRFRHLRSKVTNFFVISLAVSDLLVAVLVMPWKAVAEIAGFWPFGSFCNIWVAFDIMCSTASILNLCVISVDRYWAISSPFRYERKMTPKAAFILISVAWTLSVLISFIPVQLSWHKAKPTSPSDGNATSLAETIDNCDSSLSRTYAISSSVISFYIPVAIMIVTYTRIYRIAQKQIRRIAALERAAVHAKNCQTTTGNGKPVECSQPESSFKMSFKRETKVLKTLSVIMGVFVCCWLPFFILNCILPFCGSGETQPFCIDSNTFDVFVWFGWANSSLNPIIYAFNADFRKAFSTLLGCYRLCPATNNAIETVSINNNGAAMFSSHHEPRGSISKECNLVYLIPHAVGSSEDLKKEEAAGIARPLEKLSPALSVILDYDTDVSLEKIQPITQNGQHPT
#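 Kinetic fluorescence of a calcium dye serves as the read-out. D1-expressing Hek293 Trex cells, induced overnight at 30 C, are exposed to compound for 180 s before an EC80 dopamine addition, then read 180 s further.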
# D1 potentiator: enhances dopamine response at the human D1 receptor; P21728; HEK293 TREx D1 cells, calcium flux, dopamine EC20 potentiation; potentiation, % at 10 µM; 360,000 compounds, 0.036% hits; AID 504651; in the data active = potentiation above about 30%; note: 0% is about no effect
# D1 ag: activates the human D1 dopamine receptor; P21728; HEK293 T-REx D1 cells, calcium flux, agonist mode; activation, % at 2 µM; 360,000 compounds, 1% hits; in the data active = activation above about 30%; note: 0% is about no effect
#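 Tetracycline-induced HEK293 TREx D1 cells, force-coupled to calcium signalling, were dye-loaded with a no-wash calcium kit. Compound was pin-added after a 10 s baseline. Fluorescence was read kinetically at 1 cycle/s for 180 s, with calcium rises flagged as agonism.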
# D3 ag: D3 dopamine receptor (human) agonism. P35462. D3R DiscoveRx beta-arrestin cells, luminescence, 90 min. max activation, %. 410,000 compounds, 0.58% hits; in the data active = max activation above about 30%; note: 0% is about no effect
#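 Cells at 1500/well, incubated overnight, then treated with pinned compounds (dopamine as control) for 90 min at 37 degrees C. DiscoveRx reagent added for 30 - 60 minutes at room temperature; luminescence read.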
# Starred values were filed as active, the others as inactive; ? = inconclusive; / = not tested or not shown.
SMILES,D3 antag,D1 antag,D1 potentiator,D1 ag,D3 ag
COc1ccc(OC)c(N/C(N)=N/c2nc(C)cc(C)n2)c1,6,-26,-7,3,7
Cc1cccc(N(Cc2ccccc2)C(=O)CN2C(=O)NC3(CCCC3)C2=O)c1,-9,-6,7,0,-3
COc1ccc(NC(=O)C23CC4CC(C2)CC(c2ccccc2)(C4)C3)c(OC)c1,5,5,15,5,32*
O=S(=O)(c1ccc(OC(F)(F)F)cc1)N1CCCC(c2ccccc2)C1 (centres undefined),-12,-34*,11,18,-8
COc1ccc(/C=C/C(=O)O)cc1S(=O)(=O)NCc1ccco1,1,2,-3,3,-7
CCc1ccc(NC(=O)CC2C(=O)N(c3cccc(C)c3)C(=O)N2Cc2ccc(F)cc2)cc1 (centres undefined),/,-4,-3,3,-7
Clc1ccc2scc(CN3CCCCC3)c2c1,-88*,-1,-8,3,-58
Cc1cc(NC(=O)CNCC(c2ccccc2)N(C)C)c([N+](=O)[O-])cc1C (centres undefined),-54*,7,-3,6,3
COc1nc(Oc2ccc(=O)n(-c3ccccc3)n2)nc(N(C)C)n1,/,13,0,3,7
CC1CCN(CC(C)OC(=O)c2ccc3c(c2)OCCO3)CC1 (centres undefined),-75*,7,-1,4,-14
COc1ccc(C=O)cc1Cn1c(C)cc(C)c(C#N)c1=O,11,-9,1,15,-1
Cc1cc(C)c(NC(=O)Cn2c(=O)n(CCC(C)C)c(=O)c3cccnc32)c(C)c1,/,1,-3,2,9
COc1ccccc1CNC(=O)C(C)NS(=O)(=O)c1ccc(Br)cc1 (centres undefined),-68*,5,-4,0,2
CN(C)c1nc(OCCOC(=O)c2ccccc2)nc(N(C)C)n1,34,0,-1,31*,9
CC(C)CN1C2CCCC1CC(NC(=S)NCc1ccco1)C2 (centres undefined),1,-5,-1,4,-8
COc1ccc(NS(=O)(=O)c2ccc3c(c2)NC(=O)CCS3)c(OC)c1,/,-22,-5,10,6
Cc1ccc(CN(C(=O)COc2cccc(C)c2C)C2CCS(=O)(=O)C2)o1 (centres undefined),10,1,-7,2,3
CSCCC(NC(=O)COc1ccccc1)C(=O)N1CCC(C(N)=O)CC1 (centres undefined),7,-31*,/,1,-4
CCN1CCN(CCCNC(=O)CCc2nc(-c3ccc(OC)cc3)no2)CC1,4,6,-5,1,-2
Cn1cccc1C(=O)NNC(=O)COc1ccccc1F,8,-47*,-7,0,8
C=CCSc1nnc(-c2cnn(-c3ccccc3)c2-n2cccc2)n1C,8,3,-2,0,-6
Cc1c(N=C2SC(CC(=O)Nc3ccccc3)C(=O)N2CCN2CCOCC2)c(=O)n(-c2ccccc2)n1C (centres undefined),9,-51*,-1,2,-4
COC(=O)N/N=C\c1cc2c(cc1Br)OCO2,-15,-21,-6,-3,-6
CC1CCN(Cc2cc(=O)oc3cc4c(cc23)CCCC4)CC1,-98*,-20,0,1,-18
COc1ccc(-c2noc(CCC(=O)N3CCN(c4cccc(OC)c4)CC3)n2)cc1,102,/,/,/,44*
SMILES,D3 antag,D1 antag,D1 potentiator,D1 ag,D3 ag
CCCCCc1c2c(cc(O)c1C(=O)O)OC(=O)c1c(cc(OC)cc1C(=O)CCCC)O2,9,-31*,-1,11,3
CC(=O)N1N=C(c2ccc(C)cc2)CC1c1ccco1 (centres undefined),5,/,-1,-3,18
Oc1ccccc1C1C=C(c2ccc3c(c2)OCO3)NC(c2cccc(Br)c2)N1 (centres undefined),/,-30,-5,21,/
O=C(CSCc1c(F)cccc1Cl)NCc1ccco1,-10,1,3,-1,-21
Cc1c(C(=O)NCc2ccccn2)sc2nc(-c3ccc(F)cc3)cn12,-13,-27,-9,4,-4
O=C(N/N=C/c1c(O)n(-c2ccc(Cl)cn2)c(=O)c2ccccc12)c1ccncc1,9,-6,-9,45*,2
CCN(CC)CCNC(C(=O)Nc1cccc(C(C)=O)c1)c1ccccc1 (centres undefined),-15,-3,-1,5,-22
Cc1ccc(Cl)cc1Nc1sc(C(=O)c2ccccc2)c(N)c1S(=O)(=O)c1ccccc1,/,-51*,3,54*,10
CC(=O)c1c(C)[nH]c(C(=O)OCc2nnc(-c3ccccc3)o2)c1C,41,-32*,-4,7,0
CCS(=O)(=O)c1c(Nc2cc(C)ccc2C)sc(C(=O)c2ccccc2)c1N,/,38,5,41*,-2
O=C(CN1CCc2ccccc2C1)N1CCN(S(=O)(=O)c2ccccc2)CC1,?,-35*,-6,3,-8
O=C(CN1C(=O)NC2(CCOc3ccccc32)C1=O)N1CCCCC1 (centres undefined),-10,/,/,/,-1
C[N+](C)(CCOc1ccccc1)Cc1ccccc1,1,/,/,/,3
CN(c1ccccc1)c1ccc(/C=N/N2CCOCC2)cc1,-52*,11,-4,3,-1
CCc1nc2ccc(C(=O)N3CCN(S(=O)(=O)CC)CC3)cn2c1N(CCC(C)C)CCN(C)C,-1,/,/,/,9
O=C(COC(=O)Cc1c[nH]c2ccccc12)Nc1cccc(Br)c1,12,/,/,/,2
Cc1cc(-c2ccccc2)nc2cc(C(=O)Nc3ccc(Cl)c(Cl)c3)nn12,/,2,3,2,-5
CC1(C)C2CC=C(/C=N/NC(=O)c3ccc(O)cc3)C1C2 (centres undefined),-9,-32*,-1,3,-12
OC(c1ccc(F)cc1)c1nc(-c2cncnc2)cs1 (centres undefined),-24,/,/,/,-7
COc1ccc(NC(=O)CS(=O)(=O)c2cn(CC(=O)N3CCOCC3)c3ccccc23)cc1,?,27,-2,3,-7
CCc1ccc(CN2CCN(c3ncccn3)CC2)cc1,?,-24,-12,1,61*
COc1ccc(N2CCN(C(=O)COC(=O)c3cc(S(=O)(=O)N(C)C)ccc3N3CCCC3)CC2)cc1,-10,-48*,-6,3,-5
CCCCN(C=O)c1c(CC)nc2ccc(C(=O)NCc3ccccc3OC)cn12,-51*,/,/,/,2
Oc1ccccc1/C=N/Nc1ccnc(SCc2ccccc2)n1,-69*,2,-6,9,-17
CCOC(=O)Cc1csc(NC(=O)Cc2ccc(Br)cc2)n1,6,-37*,0,4,4
O=C(Nc1ccc(F)cc1)c1cccn1-c1nnc(N2CCCCC2)s1,/,-9,-1,7,-20
Cn1nnnc1SCC(=O)N1CCN(C(=O)c2ccco2)CC1,-8,-38*,-2,7,-4
O=C(O)CC(C(=O)OC1CCCCC1)N1CCOCC1 (centres undefined),-92*,-8,-3,1,-4
CCC(C(=O)NC1CCCC1)N(C(=O)Cn1nnc(-c2ccc(C)o2)n1)c1cccc(O)c1 (centres undefined),3,-3,-7,1,3
NC[C@@H](O)c1ccc(O)c(O)c1,/,-24,2,3,/

# Source: PubChem BioAssay
